In the supplement of paper PMC8728848:
This excerpt belongs to a sample that is enriched for the strongest signals.

What was measured:
Test in all cases: glycan array binding signal (z-score within array); higher = stronger binding
Details in all cases: glycan notation: IUPAC condensed, linker removed
[1] = target: Fuc(a1-2)Gal(b1-3)GlcNAc(b1-3)[Gal(b1-4)[Fuc(a1-3)]GlcNAc(b1-6)]Gal(b1-4)Glc
In short: (§1)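 Columns mapping to the same glycan were averaged after glycan names were converted to IUPAC-condensed notation. The data come from 3228 arrays in the Consortium for Functional Glycomics database, limited to those with an available protein sequence. Binding is reported as a within-array Z-score averaged across arrays of one protein sequence and across linkers.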

[2] = target: Fuc(a1-2)Gal6S(b1-4)GlcNAc
In short: as §1

Fuc(a1-2)[Gal(a1-3)]Gal = target: Fuc(a1-2)[Gal(a1-3)]Gal
In short: as §1

[3] = target: Fuc(a1-2)[Gal(a1-3)]Gal(b1-3)GlcNAc
In short: as §1

[4] = target: Fuc(a1-3)[Gal(b1-4)]GlcNAc(b1-2)Man(a1-3)[Fuc(a1-3)[Gal(b1-4)]GlcNAc(b1-2)Man(a1-6)]Man(b1-4)GlcNAc(b1-4)GlcNAc
In short: as §1

[5] = target: Fuc(a1-3)[Gal(b1-4)]GlcNAc(b1-3)Gal(b1-3)[Fuc(a1-4)]GlcNAc
In short: as §1

Gal(b1-2)Gal = target: Gal(b1-2)Gal
In short: as §1

[6] = target: Gal(b1-4)GlcNAc(b1-2)Man(a1-6)[Man(a1-3)]Man(b1-4)GlcNAc(b1-4)GlcNAc
In short: as §1

[7] = target: Gal(b1-4)GlcNAc(b1-3)Gal(b1-4)Glc
In short: as §1

Gal3S(b1-4)GlcNAc = target: Gal3S(b1-4)GlcNAc
In short: as §1

Gal3S6S(b1-4)GlcNAc = target: Gal3S6S(b1-4)GlcNAc
In short: as §1

GalNAc(a1-3)Gal = target: GalNAc(a1-3)Gal
In short: as §1

[8] = target: GlcNAc(a1-4)Gal(b1-4)GalNAc
In short: as §1

[9] = target: GlcNAc(a1-4)Gal(b1-4)GlcNAc(b1-3)Gal(b1-4)[Fuc(a1-3)]GlcNAc(b1-3)Gal(b1-4)[Fuc(a1-3)]GlcNAc
In short: as §1

[10] = target: GlcNAc(b1-3)Gal(b1-4)GlcNAc
In short: as §1

GlcNAc(b1-3)Man = target: GlcNAc(b1-3)Man
In short: as §1

[11] = target: Man(a1-2)Man(a1-2)Man(a1-6)[Man(a1-3)]Man
In short: as §1

Man(a1-2)Man(a1-3)Man = target: Man(a1-2)Man(a1-3)Man
In short: as §1

[12] = target: Neu5Ac(a2-3)Gal(b1-3)GalNAc6S
In short: as §1

[13] = target: Neu5Ac(a2-3)Gal(b1-4)GlcNAc(b1-3)Gal(b1-4)GlcNAc(b1-3)Gal(b1-4)GlcNAc
In short: as §1

[14] = target: Neu5Ac(a2-6)GlcNAc(b1-4)GlcNAc(b1-4)GlcNAc
In short: as §1

[15] = target: Neu5Ac9Ac(a2-3)Gal(b1-4)GlcNAc
In short: as §1

[16] = target: Neu5Gc(a2-3)Gal(b1-3)GlcNAc
In short: as §1

B1: DETC sTCR (Mus musculus) (protein)
chain: LDVYLEPVAKTFTVVAGDPASFYCTVTGGDMKNYHMSWYKKNGTNALFLVYKLNSNSTDGGKSNLKGKINISKNQFILDIQKATMKDAGTYYCGSDIGGSSWDTRQMFFGTGIELFVEPKSQPPAKPSVFIMKNGTNVACLVKDFYPKEVTISLRSSKKIVEFDPAIVISPSGKYSAVKLGQYGDSNSVTCSVQHNSETVHSTDFEPYANSFNNEKLPEPENDTQISEPCSSADLVPRGSTTAPSAQLKKKLQALKKKNAQLKWKLQALKKKLAQHHHHHHDSWISQDQLSFTRRPNKTVHISCKLSGVPLHNTIVHWYQLKEGEPLRRIFYGSVKTYKQDKSHSRLEIDEKDDGTFYLIINNVVTSDEATYYCACWDSSGFHKVFAEGTKLIVIPSDKRLDADISPKPTIFLPSVAETNLHKTGTYLCLLEKFFPDVIRVYWKEKDGNTILDSQEGDTLKTNDTYMKFSWLTVPERAMGKEHRCIVKHENNKGGADQEIFFPSIKKVAVSTKPTTCSSADLVPRGSTTAPSAQLEKELQALEKENAQLEWELQALEKELAQLNDIFEAQKIEW
glycan array binding signal (z-score) [1]: -0.448
glycan array binding signal (z-score) [2]: 2.96
glycan array binding signal (z-score) (Fuc(a1-2)[Gal(a1-3)]Gal): 0.343
glycan array binding signal (z-score) [3]: -0.572
glycan array binding signal (z-score) [4]: -0.52
glycan array binding signal (z-score) [5]: -0.531
glycan array binding signal (z-score) (Gal(b1-2)Gal): -0.101
glycan array binding signal (z-score) [6]: 6.38
glycan array binding signal (z-score) [7]: -0.495
glycan array binding signal (z-score) (Gal3S(b1-4)GlcNAc): 2.74
glycan array binding signal (z-score) (Gal3S6S(b1-4)GlcNAc): -0.25
glycan array binding signal (z-score) (GalNAc(a1-3)Gal): -0.71
glycan array binding signal (z-score) [8]: 3.96
glycan array binding signal (z-score) [9]: 5.91
glycan array binding signal (z-score) [10]: -0.215
glycan array binding signal (z-score) (GlcNAc(b1-3)Man): -0.035
glycan array binding signal (z-score) [11]: 0.993
glycan array binding signal (z-score) (Man(a1-2)Man(a1-3)Man): -0.043
glycan array binding signal (z-score) [12]: 1.09
glycan array binding signal (z-score) [13]: -0.518
glycan array binding signal (z-score) [14]: 5.83
glycan array binding signal (z-score) [15]: 0.262
glycan array binding signal (z-score) [16]: -0.599
